In PubChem BioAssay (Tox21):
Records with an inconclusive call do not appear. Calls of active or inactive are those of the source. Unless noted, calls come from the whole dose curve; as a rule, active = well fitted curve in the direction sought with a large enough effect in the repeat runs; inconclusive = weak or mixed curves; inactive = no such curve, though single readings can be large; an effect the other way counts as inactive or inconclusive.

Key:
[1] = qHTS assay to test for compound auto fluorescence at 535 nm (green) in HEK293 cells (AID 720680)
[2] = qHTS assay to test for compound auto fluorescence at 460 nm (blue) in HEK293 cell free culture (AID 720681)
In short: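 Compounds were added to cell-free DMEM with 10% FBS and fluorescence read directly. The blue channel used 405 nm excitation and 460 nm emission, with triamterene as the reference fluorophore.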

[3] = qHTS assay to test for compound auto fluorescence at 535 nm (green) in HEK293 cell free culture (AID 720682)
In short: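 DMEM + 10% FBS, cell-free; cpd or DMSO pinned in; Ex485/Em535 read; output as fluorescein-equivalent signal.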

[4] = qHTS assay to test for compound auto fluorescence at 590 nm (red) in HEK293 cell free culture (AID 720683)
In short: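 Cell-free wells of DMEM with 10% FBS received compound, and intrinsic fluorescence was read at excitation/emission 540/590 nm. Values expressed as equivalence to Rose Bengal sodium.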

[5] = qHTS assay to test for compound auto fluorescence at 590 nm (red) in HepG2 cell free culture (AID 720684)
In short: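 Compound was pinned into wells holding MEM with 10% FBS and no cells, and red fluorescence was read at Ex/Em 540/590 nm. Signal is expressed as auto fluorescence equivalency relative to Rose Bengal sodium.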

[6] = qHTS assay to test for compound auto fluorescence at 460 nm (blue) in HepG2 cell free culture (AID 720685)
In short: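 Compound (23 nL) or DMSO pinned into cell-free MEM with 10% FBS; blue fluorescence read at 405/460 nm excitation/emission, expressed as auto-fluorescence equivalency to triamterene.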

[7] = qHTS assay to test for compound auto fluorescence at 535 nm (green) in HepG2 cell free culture (AID 720686)
[8] = qHTS assay to test for compound auto fluorescence at 460 nm (blue) in HepG2 cells (AID 720687)
In short: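 HepG2 cells in MEM with 10% FBS, attached overnight at 37 C, were exposed to compound or DMSO for 1 hr at 37 C, 5% CO2. Blue fluorescence was read at 405/460 nm, with triamterene as reference fluorophore.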

[9] = qHTS assay for identifying genotoxic compounds that show differential cytotoxicity against isogenic chicken DT40 cell lines with known DNA damage response pathways - Rad54/Ku70 mutant cell line (AID 743015); note: nearly all actives have a fitted effect of over 60% in size
[10] = qHTS assay to identify small molecule antagonists of the androgen receptor (AR) signaling pathway - cell viability counter screen (AID 743033; note: nearly all actives have a fitted effect of over 45% in size)
[11] = qHTS assay to identify small molecule antagonists of the androgen receptor (AR) signaling pathway using the MDA cell line - cell viability counter screen (AID 743041; note: nearly all actives have a fitted effect of over 45% in size)
In short: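 MDA-kb2 AR-luc cells (MMTV-luciferase, AR/GR responsive) treated with compounds plus R1881 agonist for 16 h at 37C. CellTiter-Fluor added at 15.5 h; fluorescence read after 30 min in the same wells.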

[12] = qHTS assay for identifying genotoxic compounds that show differential cytotoxicity against isogenic chicken DT40 cell lines with known DNA damage response pathways - Rev3 mutant cell line (AID 743014); note: nearly all actives have a fitted effect of over 55% in size
[13] = qHTS assay to identify small molecule antagonists of the glucocorticoid receptor (GR) signaling pathway - cell viability counter screen (AID 720693); note: nearly all actives have a fitted effect of over 55% in size
[14] = target: Androgen receptor (Homo sapiens) (UniProt P10275); test: qHTS assay to identify small molecule antagonists of the androgen receptor (AR) signaling pathway (AID 743035; active = well fitted inhibition curve with a large enough effect in the signal ratio in the repeat runs, not every such curve was filed as active; the % refers to the signal ratio)
In short: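 Using qHTS, AR-UAS-bla GripTite HEK293 cells received compound, then R1881, and were cultured 16 h at 37C/5% CO2 before a 2 h room-temperature LiveBLAzer B/G FRET substrate step and fluorescence measurement.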

[15] = target: Androgen receptor (Homo sapiens) (UniProt P10275); test: qHTS assay to identify small molecule agonists of the androgen receptor (AR) signaling pathway using the MDA cell line (AID 743040; note: nearly all actives have a fitted effect of over 20% in size)
In short: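 MDA-kb2 breast carcinoma cells carrying MMTV-luciferase (responsive to AR and GR), plated 5 h then treated 16 h with compounds at 37C, 0% CO2. Read-out was ONE-Glo luminescence after 30 min at room temperature.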

[16] = target: Androgen receptor (Homo sapiens) (UniProt P10275); test: qHTS assay to identify small molecule antagonists of the androgen receptor (AR) signaling pathway using the MDA cell line (AID 743042; note: nearly all actives have a fitted effect of over 55% in size)
In short: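 MDA-kb2 breast carcinoma cells carrying MMTV-luciferase (AR/GR responsive) were co-treated with compounds and the agonist R1881 for 16 h at 37C. Inhibition read as ONE-Glo luminescence; CellTiter-Fluor fluorescence measured in parallel for cytotoxicity.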

[17] = target: Androgen receptor (Homo sapiens) (UniProt P10275); test: qHTS assay to identify small molecule agonists of the androgen receptor (AR) signaling pathway (AID 743036; active = well fitted activation curve with a large enough effect in the signal ratio in the repeat runs, with a control signal flat, not every such curve was filed as active; the % refers to the signal ratio)
In short: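 Screening used 2,000 AR-bla HEK293 cells per well, treated 16 h at 37C with test compounds in DMSO alongside positive and DMSO-only controls; beta-lactamase activity was then read by LiveBLAzer B/G FRET fluorescence after 2 h at room temperature.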

[18] = qHTS assay for identifying genotoxic compounds that show differential cytotoxicity against isogenic chicken DT40 cell lines with known DNA damage response pathways - wild type cell line (AID 743012); note: nearly all actives have a fitted effect of over 60% in size
In short: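 Using parental DT40 (300 cells/well), compounds delivered in DMSO incubate 40 h at 37 C/5% CO2. CellTiter-Glo reagent then stands 30 min at room temperature, and luminescence gives cell viability.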

[19] = target: Glucocorticoid receptor (Homo sapiens) (UniProt P04150); test: qHTS assay to identify small molecule antagonists of the glucocorticoid receptor (GR) signaling pathway (AID 720692; active = well fitted inhibition curve with a large enough effect in the signal ratio in the repeat runs, not every such curve was filed as active; the % refers to the signal ratio)
In short: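 Dexamethasone (5 nM final) stimulated a stably integrated GRE-beta-lactamase reporter in HeLa cells during 18 h co-incubation with compounds; signal was quantified as fluorescence intensity of B/G FRET substrate after 2 h.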
% is set by controls: 0 for no effect and ±100 for the full control effect.

Sequence of Androgen receptor (Homo sapiens) (P10275 whole entry, looked up): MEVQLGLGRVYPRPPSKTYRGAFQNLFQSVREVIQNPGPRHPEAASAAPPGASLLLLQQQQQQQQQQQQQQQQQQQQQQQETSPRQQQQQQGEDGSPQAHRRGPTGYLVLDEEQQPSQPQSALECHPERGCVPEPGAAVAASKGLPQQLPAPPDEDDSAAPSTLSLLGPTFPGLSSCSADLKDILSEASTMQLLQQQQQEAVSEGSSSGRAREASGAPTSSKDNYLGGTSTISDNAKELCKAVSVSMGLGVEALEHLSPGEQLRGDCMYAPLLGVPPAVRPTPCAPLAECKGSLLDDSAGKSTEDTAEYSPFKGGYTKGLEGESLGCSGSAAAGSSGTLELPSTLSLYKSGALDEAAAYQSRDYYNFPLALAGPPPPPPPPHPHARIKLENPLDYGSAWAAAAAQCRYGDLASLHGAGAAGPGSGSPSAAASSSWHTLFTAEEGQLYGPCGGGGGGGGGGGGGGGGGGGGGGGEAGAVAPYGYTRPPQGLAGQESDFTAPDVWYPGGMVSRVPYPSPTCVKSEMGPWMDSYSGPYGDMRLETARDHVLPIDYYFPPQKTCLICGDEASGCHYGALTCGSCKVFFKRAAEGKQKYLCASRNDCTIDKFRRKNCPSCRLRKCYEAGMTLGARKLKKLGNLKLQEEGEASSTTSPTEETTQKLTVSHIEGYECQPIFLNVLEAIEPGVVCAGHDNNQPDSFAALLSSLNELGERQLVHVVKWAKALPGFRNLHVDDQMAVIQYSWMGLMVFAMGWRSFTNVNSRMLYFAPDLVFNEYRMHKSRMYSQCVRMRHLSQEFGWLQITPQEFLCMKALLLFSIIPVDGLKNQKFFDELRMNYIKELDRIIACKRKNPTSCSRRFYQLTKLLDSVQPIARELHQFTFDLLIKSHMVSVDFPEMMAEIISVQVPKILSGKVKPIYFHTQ
Sequence of Glucocorticoid receptor (Homo sapiens) (P04150 whole entry, looked up): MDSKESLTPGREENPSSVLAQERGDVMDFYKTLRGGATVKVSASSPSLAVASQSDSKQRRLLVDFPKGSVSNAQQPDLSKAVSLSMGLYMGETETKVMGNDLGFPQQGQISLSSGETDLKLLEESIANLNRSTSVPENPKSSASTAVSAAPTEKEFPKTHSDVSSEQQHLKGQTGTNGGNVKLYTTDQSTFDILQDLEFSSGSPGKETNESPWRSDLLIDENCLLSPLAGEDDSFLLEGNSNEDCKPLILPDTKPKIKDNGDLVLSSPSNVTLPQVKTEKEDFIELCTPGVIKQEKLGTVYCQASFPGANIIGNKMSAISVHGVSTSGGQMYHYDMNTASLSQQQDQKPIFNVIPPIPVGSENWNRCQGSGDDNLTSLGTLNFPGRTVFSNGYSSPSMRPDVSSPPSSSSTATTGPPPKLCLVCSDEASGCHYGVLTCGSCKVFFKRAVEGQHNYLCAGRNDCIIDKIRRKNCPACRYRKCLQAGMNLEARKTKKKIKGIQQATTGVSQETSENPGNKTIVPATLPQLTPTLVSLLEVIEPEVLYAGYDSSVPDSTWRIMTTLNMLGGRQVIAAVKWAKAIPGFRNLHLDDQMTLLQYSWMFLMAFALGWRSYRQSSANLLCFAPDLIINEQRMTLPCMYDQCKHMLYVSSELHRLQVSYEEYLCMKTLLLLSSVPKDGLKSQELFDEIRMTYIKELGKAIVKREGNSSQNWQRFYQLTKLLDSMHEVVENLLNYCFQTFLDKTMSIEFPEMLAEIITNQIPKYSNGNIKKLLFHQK

CCCCCCCCS(=O)(=O)O
inactive: outcome [1] | outcome [2] | outcome [3] | outcome [4] | outcome [5] | outcome [6] | outcome [7] | outcome [8] | Potency [9] | outcome [10] | outcome [11]

Cc1ccc(S(=O)(=O)NC(=O)NN2CC3CCCC3C2)cc1 (stereo unspecified)
inactive: fluorescence, % of fluorescein [1] -0.0141% [at 18.6 µM] | fluorescence, % of fluorescent control [2] 0.0029% [at 18.6 µM] | activity change [3] -0.0097% [at 18.6 µM] | fluorescence, % of fluorescent control [4] 0.167% [at 18.6 µM] | fluorescence, % of Rose Bengal [5] 0.0439% [at 18.6 µM] | fluorescence, % of fluorescent control [6] -0.0187% [at 18.6 µM] | fluorescence, % of fluorescein control [7] -0.0072% [at 18.6 µM] | fluorescence, % of fluorescent control [8] -0.0447% [at 18.6 µM] | Potency [12] | Potency [9] | outcome [10] | outcome [11]

CN(C)c1cc(NC(=O)CNC(C)(C)C)c(O)c2c1C[C@H]1C[C@H]3[C@H](N(C)C)C(=O)C(C(N)=O)=C(O)[C@@]3(O)C(=O)C1=C2O
inactive: outcome [1] | outcome [2] | outcome [3] | outcome [4] | outcome [5] | outcome [6] | outcome [7] | outcome [8] | outcome [13] | Potency [9] | outcome [10] | outcome [14] | outcome [15] | outcome [11] | outcome [16]

CCOc1ccccc1OCCN[C@H](C)Cc1ccc(OC)c(S(N)(=O)=O)c1
inactive: outcome [1] | outcome [2] | outcome [3] | outcome [4] | outcome [5] | outcome [6] | outcome [7] | outcome [8] | outcome [13] | Potency [9] | outcome [11]

Cc1ccc(O)c([N+](=O)[O-])c1
inactive: outcome [1] | outcome [2] | outcome [3] | outcome [4] | outcome [5] | outcome [6] | outcome [7] | outcome [8] | Potency [12] | Potency [9] | outcome [10] | outcome [11]

CN(C)c1ccncc1
inactive: outcome [1] | outcome [2] | outcome [3] | outcome [4] | outcome [5] | outcome [6] | outcome [7] | outcome [8] | outcome [13] | outcome [10] | outcome [11]

COC(=O)/C=C(\C)CCC=C(C)C
inactive: outcome [1] | outcome [2] | outcome [3] | outcome [4] | outcome [5] | outcome [6] | outcome [7] | outcome [8] | outcome [13] | outcome [10] | outcome [11]

CCCC(=O)C(CC)Sc1ccoc1C (stereo unspecified)
inactive: outcome [1] | outcome [2] | outcome [3] | outcome [4] | outcome [5] | outcome [6] | outcome [7] | outcome [8] | outcome [10] | outcome [14] | outcome [17] | outcome [15] | outcome [11] | outcome [16]

Cc1cc(C)c(C)c(C)c1
inactive: outcome [1] | outcome [2] | outcome [3] | outcome [4] | outcome [5] | outcome [6] | outcome [7] | outcome [8] | Potency [18] | Potency [9] | outcome [11]

Cc1cccc(N)n1
inactive: outcome [1] | outcome [2] | outcome [3] | outcome [4] | outcome [5] | outcome [6] | outcome [7] | outcome [8] | outcome [13] | outcome [10] | outcome [11]

CC(=O)Oc1ccc(C(C)=O)cc1
inactive: outcome [1] | outcome [2] | outcome [3] | outcome [4] | outcome [5] | outcome [6] | outcome [7] | outcome [8] | Potency [18] | Potency [12] | Potency [9] | outcome [10] | outcome [11]

CCCCCCCCCCCCCCCC/C=C/C1CC(=O)OC1=O (stereo unspecified)
inactive: outcome [1] | outcome [2] | outcome [3] | outcome [4] | outcome [5] | outcome [6] | outcome [7] | outcome [8] | outcome [13] | Potency [12] | outcome [10] | outcome [11]

CCN1CCN(C(=O)N[C@@H](C(=O)N[C@@H]2C(=O)N3C(C(=O)O)=C(CSc4nnnn4C)CS[C@H]23)c2ccc(O)cc2)C(=O)C1=O
inactive: outcome [1] | outcome [2] | outcome [3] | outcome [4] | outcome [5] | outcome [6] | outcome [7] | outcome [8] | Potency [12] | Potency [9] | outcome [10] | outcome [11]

C/C(=N\O)c1ccc(OCC(=O)N2CCCCC2)cc1
inactive: outcome [1] | outcome [2] | outcome [3] | outcome [4] | outcome [5] | outcome [6] | outcome [7] | outcome [8] | outcome [13] | Potency [9] | outcome [10] | outcome [14] | outcome [17] | outcome [15] | outcome [11] | outcome [16]

CC(=O)c1ccc2ccc3ccccc3c2c1
inactive: outcome [1] | outcome [2] | outcome [3] | outcome [4] | outcome [5] | outcome [6] | outcome [7] | outcome [8] | outcome [13] | outcome [10] | outcome [11]

CCCCCCCCOCCC#N
inactive: outcome [1] | outcome [2] | outcome [3] | outcome [4] | outcome [5] | outcome [6] | outcome [8] | outcome [13] | Potency [18] | Potency [12] | Potency [9] | outcome [10] | outcome [11]

O=C[C@@H](O)[C@H](O)[C@H](O)CO
inactive: outcome [1] | outcome [2] | outcome [3] | outcome [4] | outcome [5] | outcome [6] | outcome [8] | Potency [12] | Potency [9] | outcome [14] | outcome [17] | outcome [15] | outcome [16]

O=C1c2ccccc2C(=O)N1CO
inactive: outcome [1] | outcome [2] | outcome [3] | outcome [4] | outcome [5] | outcome [6] | outcome [8] | outcome [19] | outcome [13] | Potency [18] | Potency [12] | Potency [9] | outcome [10] | outcome [14] | outcome [17] | outcome [15] | outcome [11] | outcome [16]

CNC(C)=O
inactive: outcome [1] | outcome [2] | outcome [3] | outcome [4] | outcome [5] | outcome [6] | outcome [8] | outcome [19] | outcome [13] | Potency [18] | Potency [12] | Potency [9] | outcome [10] | outcome [11]
